Measured values as given in PubChem BioAssay (NCATS).
Inconclusive results are not listed. Calls of active or inactive are those of the source. Calls come from the whole dose curve; as a rule, active = well fitted cell-killing curve with a large enough effect; inconclusive = small, poorly fitted or top-dose-only effect, or effect the other way; inactive = no such curve, though single readings can be large or run the other way.

Tests used:
[1] = Quantitative High-Throughput drug screen in 47 multiple myeloma cell lines against the NCATS MIPE library collection: MM1S_ATCC cell viability assay (AID 1918980); note: nearly all actives have a fitted effect of over 45% in size; note: potency is the fitted concentration of half-maximal effect
Summary of the method: (§1)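 Inhibition of viability over 48 h was scored by ATP content (CellTiter-Glo) in 500-cell wells. Zero and full viability were defined by media-only and DMSO-only wells.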

[2] = Quantitative High-Throughput drug screen in 47 multiple myeloma cell lines against the NCATS MIPE library collection: MM1R_ATCC cell viability assay (AID 1918981); note: nearly all actives have a fitted effect of over 35% in size; note: potency is the fitted concentration of half-maximal effect
Summary of the method: as §1

[3] = Quantitative High-Throughput drug screen in 47 multiple myeloma cell lines against the NCATS MIPE library collection: LP1_DSMZ cell viability assay (AID 1918982); note: nearly all actives have a fitted effect of over 35% in size; note: potency is the fitted concentration of half-maximal effect
Summary of the method: as §1

[4] = Quantitative High-Throughput drug screen in 47 multiple myeloma cell lines against the NCATS MIPE library collection: KMS28PE_JCRB cell viability assay (AID 1918983); note: nearly all actives have a fitted effect of over 35% in size; note: potency is the fitted concentration of half-maximal effect
Summary of the method: as §1

[5] = Quantitative High-Throughput drug screen in 47 multiple myeloma cell lines against the NCATS MIPE library collection: KMS34_JCRB cell viability assay (AID 1918985); note: nearly all actives have a fitted effect of over 40% in size; note: potency is the fitted concentration of half-maximal effect
Summary of the method: as §1

[6] = Quantitative High-Throughput drug screen in 47 multiple myeloma cell lines against the NCATS MIPE library collection: OCIMY7_PLB cell viability assay (AID 1918987); conditions: OCI-MY7 myeloma viability, CellTiter-Glo ATP, 48 h; viability (% of DMSO): at 45.8 µM (top of the series); note: nearly all actives have a fitted effect of over 65% in size; note: potency is the fitted concentration of half-maximal effect
Summary of the method: as §1

[7] = Quantitative High-Throughput drug screen in 47 multiple myeloma cell lines against the NCATS MIPE library collection: OPM1_PLB cell viability assay (AID 1918989); note: nearly all actives have a fitted effect of over 40% in size; note: potency is the fitted concentration of half-maximal effect
Summary of the method: as §1

[8] = Quantitative High-Throughput drug screen in 47 multiple myeloma cell lines against the NCATS MIPE library collection: SKMM1_PLB cell viability assay (AID 1919863); conditions: SKMM1 myeloma viability, CellTiter-Glo ATP, 48 h; viability: stronger effect = lower value; note: nearly all actives have a fitted effect of over 35% in size; note: potency is the fitted concentration of half-maximal effect
Summary of the method: as §1

[9] = Quantitative High-Throughput drug screen in 47 multiple myeloma cell lines against the NCATS MIPE library collection: U266_ATCC cell viability assay (AID 1919864); note: nearly all actives have a fitted effect of over 35% in size; note: potency is the fitted concentration of half-maximal effect
Summary of the method: as §1

[10] = Quantitative High-Throughput drug screen in 47 multiple myeloma cell lines against the NCATS MIPE library collection: XG6_PLB cell viability assay (AID 1919865); note: potency is the fitted concentration of half-maximal effect; nearly all actives have a fitted effect of over 40% in size
Summary of the method: as §1

[11] = Quantitative High-Throughput drug screen in 47 multiple myeloma cell lines against the NCATS MIPE library collection: XG1_PLB cell viability assay (AID 1919866); note: nearly all actives have a fitted effect of over 35% in size; note: potency is the fitted concentration of half-maximal effect
Summary of the method: as §1

[12] = Quantitative High-Throughput drug screen in 47 multiple myeloma cell lines against the NCATS MIPE library collection: VP6_DJ cell viability assay (AID 1919867); note: nearly all actives have a fitted effect of over 40% in size; note: potency is the fitted concentration of half-maximal effect
Summary of the method: as §1

[13] = Quantitative High-Throughput drug screen in 47 multiple myeloma cell lines against the NCATS MIPE library collection: UTMC2_PLB cell viability assay (AID 1919868); conditions: CellTiter-Glo ATP luminescence, 48 h; viability (% of DMSO control): at 45.8 µM (top of the series); note: nearly all actives have a fitted effect of over 55% in size; note: potency is the fitted concentration of half-maximal effect
Summary of the method: as §1

[14] = Quantitative High-Throughput drug screen in 47 multiple myeloma cell lines against the NCATS MIPE library collection: PE2_PLB cell viability assay (AID 1919869); note: nearly all actives have a fitted effect of over 35% in size; note: potency is the fitted concentration of half-maximal effect
Summary of the method: as §1

[15] = Quantitative High-Throughput drug screen in 47 multiple myeloma cell lines against the NCATS MIPE library collection: RPMI8226_ATCC cell viability assay (AID 1919871); note: nearly all actives have a fitted effect of over 30% in size; note: potency is the fitted concentration of half-maximal effect
Summary of the method: as §1

[16] = Quantitative High-Throughput drug screen in 47 multiple myeloma cell lines against the NCATS MIPE library collection: OPM2_DSMZ cell viability assay (AID 1919872); note: nearly all actives have a fitted effect of over 30% in size; note: potency is the fitted concentration of half-maximal effect
Summary of the method: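 We plated 500 myeloma cells per well, pinned in MIPE 4.0 compounds, and incubated for 48 hours at 37C. ATP was then quantified with CellTiter-Glo, with DMSO and media-only wells defining 100% and 0%.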

[17] = Quantitative High-Throughput drug screen in 47 multiple myeloma cell lines against the NCATS MIPE library collection: L363_DSMZ cell viability assay (AID 1918984); note: nearly all actives have a fitted effect of over 40% in size; note: potency is the fitted concentration of half-maximal effect
Summary of the method: as §1

[18] = Quantitative High-Throughput drug screen in 47 multiple myeloma cell lines against the NCATS MIPE library collection: OCIMY5_PLB cell viability assay (AID 1918988); note: nearly all actives have a fitted effect of over 65% in size; note: potency is the fitted concentration of half-maximal effect
Summary of the method: as §1

[19] = Quantitative High-Throughput drug screen in 47 multiple myeloma cell lines against the NCATS MIPE library collection: PCM6_Riken cell viability assay (AID 1919870); note: nearly all actives have a fitted effect of over 30% in size; note: potency is the fitted concentration of half-maximal effect
Summary of the method: as §1

[20] = Quantitative High-Throughput drug screen in 47 multiple myeloma cell lines against the NCATS MIPE library collection: OCIMY1_PLB cell viability assay (AID 1918979); note: nearly all actives have a fitted effect of over 35% in size
Summary of the method: as §1

CC[C@@]1([C@@H]2O[C@@H]([C@H]3O[C@@](O)(CO)[C@H](C)C[C@H]3C)C[C@H]2C)CC[C@H]([C@]2(C)CC[C@]3(C[C@H](O)[C@@H](C)[C@@H]([C@@H](C)[C@@H](OC)[C@H](C)C(=O)O)O3)O2)O1
active: Potency [1] 182 nM | Potency [2] 0.229 µM | Potency [3] 0.0645 µM | Potency [4] 0.512 µM | Potency [5] 0.724 µM | Potency [6] 229 nM | Potency [7] 0.162 µM | Potency [8] 0.323 µM | Potency [9] 0.363 µM | Potency [10] 257 nM | Potency [11] 363 nM | Potency [12] 0.512 µM | Potency [13] 182 nM | Potency [14] 0.323 µM | Potency [15] 0.229 µM | Potency [16] 0.144 µM

CC(=O)N1CCN(c2ccc(OCc3nn(C)c(C)c3-c3cccc4c(CCCOc5cccc6ccccc56)c(C(=O)O)n(Cc5cccnc5)c34)cc2)CC1
active: Potency [1] 37.2 nM | Potency [2] 1.05 µM | Potency [4] 16.6 µM | Potency [17] 1.18 µM | Potency [5] 18.7 µM | Potency [6] 1 nM | Potency [18] 0.118 µM | Potency [7] 0.469 µM | Potency [9] 0.526 µM | Potency [10] 105 nM | Potency [11] 235 nM | Potency [12] 0.332 µM | Potency [14] 1.66 µM | Potency [19] 1.18 µM | Potency [15] 23.5 µM | Potency [16] 23.5 µM

Nc1nc(N)c2nc(-c3cccc(O)c3)c(-c3cccc(O)c3)nc2n1
active: Potency [1] 14800 nM | Potency [2] 18.7 µM | Potency [3] 23.5 µM | Potency [4] 26.4 µM | Potency [17] 3.72 µM | Potency [5] 14.8 µM | Potency [18] 18.7 µM | Potency [7] 9.35 µM | Potency [9] 18.7 µM | Potency [11] 4180 nM | Potency [12] 3.32 µM | Potency [13] 3720 nM | Potency [14] 2.96 µM | Potency [19] 2.64 µM

COC(=O)[C@@H]1[C@H]2C[C@@H]3c4[nH]c5ccccc5c4CCN3C[C@@H]2CC[C@@H]1O
inactive: Potency [1] | Potency [2] | Potency [3] | Potency [4] | Potency [17] | Potency [7] | Potency [11] | Potency [12] | Potency [13] | Potency [14] | Potency [19] | Potency [15] | Potency [16]

COc1cc2c(Nc3ccc(Cl)c(Cl)c3F)ncnc2cc1OCC1C[C@@H]2CN(C)C[C@H]2C1
active: Potency [1] 16600 nM | Potency [2] 16.6 µM | Potency [3] 18.7 µM | Potency [4] 16.6 µM | Potency [17] 1.66 µM | Potency [6] 209 nM | Potency [18] 1.87 µM | Potency [7] 3.32 µM | Potency [8] 5.9 µM | Potency [9] 23.5 µM | Potency [11] 2350 nM | Potency [13] 2350 nM | Potency [14] 1.87 µM | Potency [19] 1.32 µM | Potency [15] 8.33 µM | Potency [16] 20.9 µM

CC(C)(O)CC[C@@H](O)[C@](C)(O)[C@H]1CC[C@@]2(O)C3=CC(=O)[C@@H]4C[C@@H](O)[C@@H](O)C[C@]4(C)[C@@H]3CC[C@]12C
inactive: Potency [20] | Potency [3] | Potency [5] | Potency [6] | Potency [18] | Potency [7] | Potency [11] | Potency [14] | Potency [19] | Potency [15] | Potency [16]

Cn1cnc2c(F)c(Nc3ccc(Br)cc3F)c(C(=O)NOCCO)cc21
inactive: Potency [20] | Potency [3] | Potency [4] | Potency [18] | Potency [7] | Potency [9] | Potency [19] | Potency [15]
active: Potency [14] 0.0743 µM

CC(C)(O)[C@H]1CC[C@@](C)([C@H]2[C@@H](O)C[C@@]3(C)[C@@H]4C[C@H](O[C@@H]5O[C@H](CO)[C@@H](O)[C@H](O)[C@@H]5O)[C@H]5C(C)(C)[C@@H](O[C@@H]6OC[C@@H](O)[C@H](O)[C@@H]6O)CC[C@@]56C[C@@]46CC[C@]23C)O1
active: Potency [7] 16.6 µM
inactive: Potency [20] | Potency [3] | Potency [4] | Potency [5] | Potency [6] | Potency [9] | Potency [11] | Potency [13] | Potency [19] | Potency [15] | Potency [16]

CC1(C)[C@H](O[C@H]2O[C@H](C(=O)O)[C@@H](O)[C@H](O)[C@H]2O[C@@H]2O[C@H](C(=O)O)[C@@H](O)[C@H](O)[C@H]2O)CC[C@@]2(C)[C@H]1CC[C@]1(C)[C@H]2C(=O)C=C2[C@H]3C[C@@](C)(C(=O)O)CC[C@]3(C)CC[C@]21C
inactive: Potency [20] | Potency [4] | Potency [5] | Potency [18] | Potency [7] | viability [8] 142% | Potency [11] | Potency [14] | Potency [19]

COC(=O)C=CC(=O)OC
active: Potency [1] 1660 nM | Potency [2] 23.5 µM | Potency [18] 11.8 µM | Potency [7] 20.9 µM | Potency [10] 1320 nM | Potency [11] 1320 nM | Potency [12] 2.64 µM | Potency [14] 5.26 µM | Potency [19] 3.32 µM
inactive: Potency [3] | Potency [4] | viability [8] 144% | Potency [15] | Potency [16]

NC(=O)Nc1sc(-c2ccc(F)cc2)cc1C(N)=O
active: Potency [1] 332 nM | Potency [2] 4.69 µM | Potency [4] 18.7 µM | Potency [17] 0.0833 µM | Potency [5] 2.64 µM | Potency [6] 662 nM | Potency [18] 2.09 µM | Potency [7] 0.833 µM | Potency [8] 11.8 µM | Potency [9] 13.2 µM | Potency [10] 10.5 nM | Potency [11] 46.9 nM | Potency [12] 1.32 µM | Potency [13] 743 nM | Potency [14] 0.372 µM | Potency [19] 0.833 µM | Potency [15] 5.9 µM | Potency [16] 18.7 µM
